Experimental findings from publication PMC4336329 (PLoS ONE, 2015) are described below.

Each structure is given as a SMILES string. Screen size: about 310,000 compounds; about 14,000 (4.5%) showed an effect of 50% or more. The effect is printed as a negative number. The list comes from a sample in which strong results are over-represented; it also holds similar structures and randomly drawn compounds.
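Also: peak tail current of the secondary pulse compared with the same well before compound.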

The assay deals with human ether-à-go-go-related gene (hERG) potassium channel (human, UniProt Q12809). As to the kind of experiment: primary screen, population patch clamp on CHO cells stably expressing hERG; higher = less effect of the substance.
human ether-à-go-go-related gene (hERG) potassium channel, sequence (Q12809 whole entry, looked up): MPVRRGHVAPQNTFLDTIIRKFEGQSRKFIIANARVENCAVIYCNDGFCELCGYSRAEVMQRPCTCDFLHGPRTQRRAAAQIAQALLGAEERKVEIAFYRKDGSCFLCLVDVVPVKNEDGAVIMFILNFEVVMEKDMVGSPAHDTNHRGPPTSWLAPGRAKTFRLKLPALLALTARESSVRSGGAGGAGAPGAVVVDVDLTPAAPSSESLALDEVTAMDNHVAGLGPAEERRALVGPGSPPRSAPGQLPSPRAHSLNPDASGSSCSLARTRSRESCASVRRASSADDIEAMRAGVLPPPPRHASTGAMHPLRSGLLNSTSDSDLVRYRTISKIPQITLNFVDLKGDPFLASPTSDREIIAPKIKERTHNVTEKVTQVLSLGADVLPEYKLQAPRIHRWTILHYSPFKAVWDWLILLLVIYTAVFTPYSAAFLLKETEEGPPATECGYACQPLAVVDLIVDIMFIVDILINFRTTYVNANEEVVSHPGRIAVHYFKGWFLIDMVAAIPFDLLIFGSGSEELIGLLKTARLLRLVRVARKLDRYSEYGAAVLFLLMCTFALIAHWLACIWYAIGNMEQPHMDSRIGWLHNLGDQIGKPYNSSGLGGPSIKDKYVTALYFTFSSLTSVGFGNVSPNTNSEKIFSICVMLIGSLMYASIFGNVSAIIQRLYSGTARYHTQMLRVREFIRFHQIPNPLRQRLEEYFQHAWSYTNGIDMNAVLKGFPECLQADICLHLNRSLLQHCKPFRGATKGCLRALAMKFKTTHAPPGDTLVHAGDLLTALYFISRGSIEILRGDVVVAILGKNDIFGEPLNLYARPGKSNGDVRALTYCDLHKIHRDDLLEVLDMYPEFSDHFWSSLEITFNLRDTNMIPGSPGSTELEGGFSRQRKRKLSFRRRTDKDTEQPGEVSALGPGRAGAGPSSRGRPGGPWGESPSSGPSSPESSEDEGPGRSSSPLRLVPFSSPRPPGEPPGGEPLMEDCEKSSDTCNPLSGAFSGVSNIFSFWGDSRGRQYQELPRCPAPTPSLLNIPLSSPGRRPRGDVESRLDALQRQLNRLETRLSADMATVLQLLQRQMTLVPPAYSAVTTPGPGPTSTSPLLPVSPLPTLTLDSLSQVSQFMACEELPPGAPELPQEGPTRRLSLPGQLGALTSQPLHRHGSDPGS
As to `CSc1cccc(NC(=S)N(CCC(C)C)C2CCN(C(C)=O)CC2)c1`, the “hERG current change (%, negative = inhibition) at 10uM” value came to -23.3%.

With `O=C(CCCN1C(=O)NC2(CCCC2)C1=O)N1CCN(S(=O)(=O)c2ccccc2)CC1`, the “hERG current change (%, negative = inhibition) at 10uM” value is 0.403%.

Consider `Cc1cccc(Oc2ccccc2NC(=O)CN2C(=O)NC3(CCCC3)C2=O)c1`, for which the “hERG current change (%, negative = inhibition) at 10uM” value is reported as -6.76%.

Take `CCCOc1ccc(C(=O)NNC(=S)NC(=O)c2cccs2)cc1`: the “hERG current change (%, negative = inhibition) at 10uM” value was 16.7%.

Regarding `N#Cc1ccc(CN2C(=O)NC3(CCCCCC3)C2=O)cc1`, the “hERG current change (%, negative = inhibition) at 10uM” value turned out to be -32.2%.

Consider `COc1ccc(Cn2c(=O)[nH]c3cc(C(=O)NC4CCCC4)ccc3c2=O)cc1`, for which the “hERG current change (%, negative = inhibition) at 10uM” value is on record as 15.1%.

For the compound `C=C(c1ccccc1O)n1ccnc1`, the “hERG current change (%, negative = inhibition) at 10uM” value worked out at 27.8%.

Regarding `CN(CCCN1CCOCC1)C(=O)c1cc(COc2cccc(C(F)(F)F)c2)on1`, the “hERG current change (%, negative = inhibition) at 10uM” value is -40.5%.

As for `Nc1ccc2nc(-c3ccccc3)[nH]c2c1`, the “hERG current change (%, negative = inhibition) at 10uM” value is 6.5%.

With `Nc1nc(SCC(=O)NCCN2CCOCC2)nc2sc3c(c12)CCC3`, the “hERG current change (%, negative = inhibition) at 10uM” value is -65.9%.

Turning to `Cc1ccc(NC(=S)NC2CC3CCC(C2)N3Cc2ccco2)cc1C` (stereo not shown), the “hERG current change (%, negative = inhibition) at 10uM” value was -36.1%.

For `O=C(CCC(=O)N1CCN(c2ccccc2F)CC1)c1ccc(F)cc1`, the “hERG current change (%, negative = inhibition) at 10uM” value is -35.4%.

Regarding `COc1ccc(-c2[nH]ncc2CN2CCN(Cc3cccs3)CC2)cc1F`, the “hERG current change (%, negative = inhibition) at 10uM” value was -31.2%.

Turning to `Cc1noc(C)c1CSCC(=O)OCC(=O)N1CC(=O)Nc2ccccc21`, the “hERG current change (%, negative = inhibition) at 10uM” value was -72.4%.

`Cc1ccc(F)cc1NC(=O)CN1CCN(Cc2ccccc2)CC1`: the “hERG current change (%, negative = inhibition) at 10uM” value is -63.2%.

`COc1cc(OC)c(OC)cc1CN1CCCC(C(=O)N2CCCC2)C1.O=C(O)C(=O)O` (stereo not shown): the “hERG current change (%, negative = inhibition) at 10uM” value was 17.4%.

As to `CCOC(=O)C1(Cc2cccc(OC)c2)CCN(Cc2ccc(C)s2)CC1`, the “hERG current change (%, negative = inhibition) at 10uM” value is reported as -67.1%.

Consider `CC(NC(=O)COC(=O)Cc1ccsc1)C1CC2CCC1C2` (stereo not shown), for which the “hERG current change (%, negative = inhibition) at 10uM” value is given as -12.1%.

For `CCN1CCc2c(sc(NC(=O)Cc3ccccc3)c2C(N)=O)C1.Cl`, the “hERG current change (%, negative = inhibition) at 10uM” value is -20.3%.

Consider `Cc1ccc(-c2nn(-c3cccc(F)c3)cc2CNCCc2ccncc2)o1`, for which the “hERG current change (%, negative = inhibition) at 10uM” value is listed as -53.6%.

On to `Cc1ccc2nc(-c3ccccc3)cc(C(=O)N(C)CC(=O)Nc3ccccc3Br)c2c1`, for which the “hERG current change (%, negative = inhibition) at 10uM” value was -11%.

As for `Cn1c(=O)c2c(nc(SCCN3CCCCC3)n2C)n(C)c1=O`, the “hERG current change (%, negative = inhibition) at 10uM” value is reported as 3.49%.

Regarding `O=C(COC(=O)c1ccncc1)Nc1cc(Cl)ccc1Cl`, the “hERG current change (%, negative = inhibition) at 10uM” value is listed as 6.07%.

As to `CCOC(=O)N1CCN(S(=O)(=O)c2ccc(C(=O)N(CCCN(C)C)c3nc4ccc(Cl)cc4s3)cc2)CC1.Cl`, the “hERG current change (%, negative = inhibition) at 10uM” value is given as -58.4%.

Turning to `CCOC(=O)C1CCN(c2nc3ccccc3nc2C(C#N)C(=O)OCCOC)CC1` (stereo not shown), the “hERG current change (%, negative = inhibition) at 10uM” value is reported as -27.4%.

As to `Nc1nc2ccccc2n1/N=C/c1ccc([N+](=O)[O-])s1`, the “hERG current change (%, negative = inhibition) at 10uM” value was -1.38%.

With `O=C(CSCc1ccc(F)cc1)NCc1ccc(F)cc1`, the “hERG current change (%, negative = inhibition) at 10uM” value is -24.7%.

In the case of `CN(Cc1cccnc1)Cc1cn[nH]c1-c1ccc(-c2ccccc2)cc1`, the “hERG current change (%, negative = inhibition) at 10uM” value is -56.7%.
